This note sets out measurements from ChEMBL document CHEMBL3433997, “St. Jude Leishmania screening dataset” (2016).

What all share (assay type): functional
Assay [1] addresses Solute carrier family 2, facilitated glucose transporter member 1 (Homo sapiens) (UniProt P11166). The assay can be described thus: ST_JUDE_LEISH: Cytotoxicity at 2uM final concentration against transgenic Leishmania Mexicana promastigotes LmGLUT1 that are glucose transport deficient and complemented with the human glucose transporter GLUT1. Activity is measured by DNA content using SYBR green in vitro.

Assay [2] has as its target Hexose transporter 1 (Plasmodium falciparum) (UniProt O97467). Briefly: ST_JUDE_LEISH: Cytotoxicity at 2uM final concentration against transgenic Leishmania Mexicana promastigotes LmPfHT that are glucose transport deficient and complemented with the Plasmodium falciparum hexose transporter. Activity is measured by DNA content using SYBR green in vitro.
In assay [3] the target is Glucose transporter (Leishmania mexicana) (UniProt O61059). The assay can be described thus: ST_JUDE_LEISH: Cytotoxicity at 2uM final concentration against transgenic Leishmania Mexicana promastigotes LmGT2 that are glucose transport deficient and complemented with the L. Mexicana glucose transporter 2. Activity is measured by DNA content using SYBR green in vitro.

Several values for one entry are separate records, joined by “and”; a condition that tells them apart may be missing. Equal values may be shown once.

Chain of Solute carrier family 2, facilitated glucose transporter member 1 (Homo sapiens) (P11166 whole entry): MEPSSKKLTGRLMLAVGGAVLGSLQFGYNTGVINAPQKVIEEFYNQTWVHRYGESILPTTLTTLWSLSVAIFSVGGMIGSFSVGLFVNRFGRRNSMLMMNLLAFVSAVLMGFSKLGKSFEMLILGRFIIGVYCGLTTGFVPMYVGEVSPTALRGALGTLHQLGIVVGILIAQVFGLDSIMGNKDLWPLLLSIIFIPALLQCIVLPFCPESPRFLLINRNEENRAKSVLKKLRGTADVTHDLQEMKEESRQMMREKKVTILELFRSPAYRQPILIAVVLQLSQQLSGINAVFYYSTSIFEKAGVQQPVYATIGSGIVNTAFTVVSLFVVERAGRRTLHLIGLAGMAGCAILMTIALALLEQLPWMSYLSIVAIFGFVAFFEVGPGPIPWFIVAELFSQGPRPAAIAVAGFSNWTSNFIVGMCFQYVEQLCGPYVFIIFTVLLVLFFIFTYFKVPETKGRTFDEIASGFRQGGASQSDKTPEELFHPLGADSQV

Broadly, the inhibition is the change of the read-out against control, counted positive when it falls. Turning to `COC(=O)/C=C/c1ccc(CC(C)NCC(O)c2cccc(C(F)(F)F)c2)cc1` (stereo not drawn), the inhibition was 0.9% and -0.04% in assay [1]; -2.11% and 0.7% in assay [2]; -1.59% and -0.73% in assay [3].

For `CC(=O)C1(c2ccccc2)CCN(CCC2(c3ccc(Cl)c(Cl)c3)CN(C(=O)Nc3cc(F)cc(F)c3)CCO2)CC1` (stereo not drawn), the inhibition was 2.31% in assay [1], 2.4% in assay [2] and -0.62% in assay [3].

Consider `CCCc1c(C(=O)NC2CCC(CN3CCC(c4c[nH]c5ccccc45)CC3)CC2)cnn1-c1ccccc1` (stereo not drawn), for which the results for the inhibition in assay [1], in assay [2] and in assay [3] were 3.14%, 1.15% and 1.83%, respectively.

Turning to `CC[C@H]1CN2CC[C@H]1C[C@H]2[C@H](O)c1cc(N2CCCC2)nc2ccc(OC)cc12`, the results for the inhibition in assay [1], in assay [2] and in assay [3] were -0.2%, -1.79% and 0.03%, respectively.

Regarding `O=C(/C=C/c1ccc2ccccc2c1)NC1CCC(CN2CCC(c3c[nH]c4ccccc34)CC2)CC1` (stereo not drawn), the inhibition in assay [1] worked out at 1.06%; in assay [2], 1.84%; in assay [3] it was 3.4%.

As to `CC[C@H]1CN2CC[C@H]1C[C@H]2[C@H](O)c1cc(-c2cccc(Cl)c2)nc2ccc(OC)cc12`, the results for the inhibition in assay [1], in assay [2] and in assay [3] were 9.7%, 9.03% and 10.7%, respectively.

Regarding `CCOC(=O)CCCN1C(=O)CN=C(c2ccccc2)c2cc(Cl)ccc21`, the inhibition was -1.02% in assay [1], 0.13% in assay [2] and 3.48% in assay [3].

On to `O=C(/C=C/c1ccc(Cl)c(Cl)c1)N1CCC(CN2CCC(c3c[nH]c4ccc(O)cc34)CC2)CC1`, for which the inhibition is 1.04% in assay [1], -0.44% in assay [2] and 4.21% in assay [3].

Turning to `Cc1[nH]c2ccccc2c1C1=CCN(CCCCC2(C)C(=O)Nc3ccccc32)CC1` (stereo not drawn), the inhibition was 2.98% in assay [1], 2.07% in assay [2] and -0.37% in assay [3].

For the compound `N#Cc1ccc(N(CC(=O)NCCc2ccc(F)cc2)CC2CC2)c2ccccc12`, the inhibition in assay [1] is -0.35%; in assay [2] it was -0.59%; in assay [3] it was 1.47%.

Regarding `O=C(NC1CCC(CN2CCC(c3c[nH]c4ccccc34)CC2)CC1)c1cc(-c2ccccc2Cl)n(-c2cccc(Cl)c2)n1` (stereo not drawn), the inhibition in assay [1] stood at 3.93%; in assay [2], 2.86%; in assay [3], 1.71%.

For the compound `Cc1ccc(CC(C)NCC(O)c2cccc(C#N)c2)cc1` (stereo not drawn), the inhibition in assay [1] was 9.34%; in assay [2], 13.4%; in assay [3] it was 9.79%.

As for `O=C(/C=C/c1ccc(Cl)c(Cl)c1)NC1CCC(CN2CCC(c3c[nH]c4ccccc34)C(O)C2)CC1` (stereo not drawn), the inhibition in assay [1] was 5.68%; in assay [2] it was 3.72%; in assay [3], 4.19%.

With `CN1CC=C(C=Cc2c[nH]c3ccccc23)CC1`, the results for the inhibition in assay [1], in assay [2] and in assay [3] were 0.96%, 2.14% and 3.25%, respectively.

Regarding `O=C(/C=C/c1ccccc1Cl)NC1CCC(CN2C3CCC2CC(c2c[nH]c4ccccc24)C3)CC1` (stereo not drawn), the inhibition in assay [1] is 2.84%; in assay [2], -0.31%; in assay [3], 5.5%.

For `Cc1ccc(CC(C)NCC(O)c2cccc(C(F)(F)F)c2)c(C)c1` (stereo not drawn), the inhibition in assay [1] was 1.64%; in assay [2], 0.6%; in assay [3], 0.75%.

With `COc1ccc(OC)c(C(O)CNC(C)C)c1` (stereo not drawn), the inhibition in assay [1] was determined as 1.92%; in assay [2], 2.47%; in assay [3], 0.42%.

Consider `O=C(/C=C/c1cc(C(F)(F)F)ccc1F)N1CCC(CN2CCC(c3c[nH]c4ccccc34)CC2)CC1`, for which the results for the inhibition in assay [1], in assay [2] and in assay [3] were 1.52%, 1.34% and -1.26%, respectively.

As for `O=C(Nc1cc(C(F)(F)F)cc(C(F)(F)F)c1)NC1CCC(CN2CCC(c3c[nH]c4ccccc34)CC2)CC1` (stereo not drawn), the inhibition in assay [1] is -2.79% and 4.32%; in assay [2], -1.6% and 4.26%; in assay [3] it was -0.26% and 2.03%.

In the case of `O=C(NC1CCC(CN2CCC(c3c[nH]c4ccccc34)CC2)CC1)c1cc2ccccc2o1` (stereo not drawn), the inhibition in assay [1] was 2.54%; in assay [2], 0.9%; in assay [3], -2.2%.

With `CCCCCC(C)C(C)c1cc(O)c2c(c1)OC1(C(C)C)CC(O)C(C)C2C1` (stereo not drawn), the inhibition came out at 5.93% in assay [1], 5.5% in assay [2] and 6.4% in assay [3].

As to `COc1ccc(NC(=S)NC(NC(=O)CF)C(Cl)(Cl)Cl)cc1[N+](=O)[O-]` (stereo not drawn), the inhibition in assay [1] was 3.05%; in assay [2], -3.38%; in assay [3] it was -1.65%.

For `Oc1ccc(CN2CCN(CCOC(c3ccccc3)c3ccc(Cl)cc3)CC2)cc1Cl` (stereo not drawn), the inhibition in assay [1] is 5.8%; in assay [2] it was 1.85%; in assay [3] it was -3.12%.

Take `CC(Cc1ccc(C2=CCNCC2)cc1)NCC(O)c1cccc(C(F)(F)F)c1` (stereo not drawn): the inhibition was -2.15% in assay [1], -1.67% in assay [2] and -0.93% in assay [3].

On to `C/C=C1/CN2CC[C@H]1C[C@H]2[C@H](O)c1ccnc2ccc(O)cc12`, for which the inhibition in assay [1] is -0.31%; in assay [2] it was -1.31%; in assay [3], -0.61%.

For the compound `CC(=O)Nc1ccc(OCCN(CC(C)C)c2ccc(C#N)c(C(F)(F)F)c2)c(Cl)c1`, the inhibition in assay [1] came to 3.54%; in assay [2], 2.7%; in assay [3], 2.53%.

As to `CC[C@H]1CN2CC[C@H]1C[C@H]2[C@H](O)c1cc(N2CCCC(C(=O)N(CC)CC)C2)nc2ccc(OC)cc12` (stereo partly drawn), the inhibition in assay [1] was determined as 1.75%; in assay [2], 2.21%; in assay [3], 0.33%.

For the compound `Cc1c2ccncc2c(C)c2c1[nH]c1ccccc12`, the inhibition in assay [1] amounted to 17.5%; in assay [2] it was 20.9%; in assay [3], 14.7%.

Take `CC(Cc1ccc(S(=O)(=O)N(C(C)C)C(C)C)cc1)NCC(O)c1cccc(C(F)(F)F)c1` (stereo not drawn): the inhibition is -0.77% in assay [1], 2.53% in assay [2] and 1.68% in assay [3].

For `Cc1[nH]c2ccc(O)cc2c1C1CCN(CC2CCC(NC(=O)/C=C/c3ccc(Cl)c(Cl)c3)CC2)CC1` (stereo not drawn), the inhibition in assay [1] is 0.37%; in assay [2], 0.95%; in assay [3], 0.57%.

Regarding `Brc1cnc(NC2=NCCN2)c(Br)c1`, the inhibition in assay [1] is 2.63%; in assay [2] it was 3.41%; in assay [3], 3.27%.

On to `COC(=O)CN(C(=O)/C=C/c1ccc(Cl)c(Cl)c1)C1CCC(CN2CCC(c3c[nH]c4ccccc34)CC2)CC1` (stereo not drawn), for which the inhibition in assay [1] is 1.07%; in assay [2], 4.03%; in assay [3], 2.24%.

Take `N=C(N)NC(=O)Nc1ccc([N+](=O)[O-])c(Cl)c1`: the inhibition in assay [1] was 0.15%; in assay [2], 1.53%; in assay [3], 0.59%.

Take `CC[C@H]1CN2CC[C@H]1C[C@@H]2[C@@H](O)c1ccnc2ccccc12`: the inhibition in assay [1] was -0.01%; in assay [2] it was 0.66%; in assay [3], -1.98%.

Regarding `COc1coc(C(=O)NC2CCN(CC3(c4ccc(Cl)cc4)CCC3)CC2)c1OC`, the results for the inhibition in assay [1], in assay [2] and in assay [3] were 4.7%, 4.52% and 2.81%, respectively.

Regarding `O=C(/C=C/c1cccs1)NC1CCC(CN2CCC(c3c[nH]c4ccccc34)CC2)CC1` (stereo not drawn), the inhibition came out at 4.14% in assay [1], 5.22% in assay [2] and 2.51% in assay [3].
